The entries come from a sample that favours hits as a whole.
MITF inh: inhibitors of MITF. TRPM1 promoter luciferase, luminescence, 24 h. inhibition, % (concentration not given with the values). actives 0.28% (n = 37,000); in the data active means inhibition above about 85%; inconclusive means no clear call, values can overlap the other calls; inactive means below about 68%;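 further: human melanocyte line stably carrying TRPM1 promoter luciferase reporter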
Hedgehog inh: Sonic Hedgehog pathway inhibition; actives 2.1% (n = 22,000); Shh-LIGHT2 Gli-luciferase reporter, 30 h; inhibition, % (no concentration beside the values);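 active means mean inhibition across valid replicates above about 65%, limit read from the data; inconclusive means mean under the limit, yet half or more replicates past it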;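 further: pathway switched on by Shh-conditioned medium diluted 1 in 25 in low serum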
YB-1 expression: YB-1 expression inhibition. U2OS, qRT-PCR YB-1 vs CDIP delta delta Cp, 16 h; hits give high values; zero = DMSO, each unit about twofold. delta delta Cp (YB-1 minus CDIP) (concentration not given with the values). actives 0.37% (n = 30,000). AID 434959;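 active means delta delta Cp rounded down to an integer at or above 3, about 3 SD of DMSO wells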;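 further: higher means less YB-1 transcript or more CDIP transcript relative to DMSO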
* = called active by the depositor; ? = inconclusive; nt = not tested or not shown.

SMILES | MITF inh | Hedgehog inh | YB-1 expression
O=C(c1cccs1)n1nc(-c2ccc(Cl)cc2)nc1NCc1ccco1 | -73.0 | nt | nt
OCCCn1c(-c2ccccc2)cn2c3ccccc3nc12 | 97.7* | nt | nt
Clc1ccc(C2=NN=C(N3CCCC3)SC2)cc1 | 81.4 | nt | -0.4
Cc1noc(C)c1S(=O)(=O)Nc1ccc2c(c1)CC(=O)N([C@@H](C)CO)C[C@H](C)[C@@H](CN(C)C(=O)Nc1ccc(C(F)(F)F)cc1)O2 | 10.7 | ? | 0.08
Cc1cccc(-c2nnc(SCC(=O)Nc3ccccc3F)o2)c1 | 88.2* | nt | nt
C[C@@H]1CCCCO[C@H](CN(C)C(=O)CCCN(C)C)[C@@H](C)CN([C@H](C)CO)C(=O)c2cc(NC(=O)CCC(F)(F)F)ccc2O1 | -3.9 | 77.4* | -0.403
CCN(CC)C(=S)Sc1ncnc2sc3c(c12)CCCC3 | 14.9 | 90.0* | -0.089
O[C@H]1C=C2CCN3Cc4cc5c(cc4C(C23)[C@@H]1O)OCO5 (stereo not given in full) | 62.6 | 99.1* | nt
C[C@@H]1CCCCO[C@H](CN(C)C(=O)CCC(F)(F)F)[C@@H](C)CN([C@H](C)CO)C(=O)c2cc(NC(=O)CCC(F)(F)F)ccc2O1 | -5.9 | -9.9 | -0.443
C[C@@H]1CN([C@@H](C)CO)C(=O)c2cc(NC(=O)c3ccncc3)ccc2O[C@H]1CN(C)Cc1ccc(-c2ccccc2)cc1 | 6.8 | nt | -0.225
c1ccc(Cc2ccc[n+](Cc3ccccn3)c2)cc1 | 8.7 | nt | 0.448
C=C1C(=O)O[C@H]2[C@H]1[C@@H](OC(=O)/C(C)=C\C)C[C@]1(C)O[C@@H]1[C@H]1O[C@H]1C(=C)[C@H]2O | 35.3 | 30.6 | -0.56
Cc1cc(C)c2c(N)c(C(=O)c3cccs3)sc2n1 | -32.0 | 2.1 | -0.148
CC(C)NC(=O)N(C)C[C@@H]1Oc2c(NC(=O)Nc3ccc(F)cc3)cccc2C(=O)N([C@H](C)CO)C[C@H]1C | -1.6 | -22.3 | 0.000259
CC(=O)O[C@@H]1C=C[C@@]2(C)C(C[C@@H](OC(C)=O)[C@@]3(C)C4=CC(=O)O[C@@H](c5ccoc5)[C@]4(C)CCC23)C1(C)C (stereo not given in full) | 91.4* | 6.0 | -0.452
C[C@H](CO)N1C[C@H](C)[C@@H](CN(C)Cc2ccncc2)Oc2c(NC(=O)c3cnccn3)cccc2C1=O | -11.1 | 69.7* | 0.0816
COc1ccc(NC(=O)N(C)C[C@@H]2Oc3ccc(NS(=O)(=O)c4cn(C)cn4)cc3CC(=O)N([C@H](C)CO)C[C@H]2C)cc1 | -14.3 | 71.5* | 0.0443
COc1cc(O)c(C(=O)CCc2ccc(OC)c(OC)c2)c(OC)c1 | -51.2 | 13.4 | 4.91*
CSc1sc(Cl)c2c1/C(=N\O)CC(C)(C)C2 | 6.2 | ? | -0.0976
C[C@@H]1CCCCO[C@H](CN(C)C(=O)CCCN(C)C)[C@@H](C)CN([C@H](C)CO)C(=O)c2cc(NS(=O)(=O)c3ccccc3)ccc2O1 | 0.6 | nt | 4.89*
COc1ccc(NC(=O)N(C)C[C@H]2Oc3ccc(NS(=O)(=O)c4ccc(Cl)cc4)cc3CC(=O)N([C@@H](C)CO)C[C@H]2C)cc1 | -11.9 | 66.5* | -0.165
Cc1ccc(S(=O)(=O)N(C)C[C@H]2Oc3c(NC(=O)NC4CCCCC4)cccc3C(=O)N([C@H](C)CO)C[C@H]2C)cc1 | 3.3 | -3.1 | -0.0063
CCOC(=O)c1nc2c(o1)NC(N)=C(C#N)C2c1ccc(Cl)cc1 (stereo not given) | -1.7 | 12.2 | -0.107
COc1ccc(/C=C/C(=O)O[C@H]2[C@H](O[C@H]3[C@@H]4C=CO[C@@H](O[C@@H]5O[C@H](CO)[C@@H](O)[C@H](O)[C@H]5O)[C@@H]4[C@@]4(CO)O[C@@H]34)O[C@@H](C)[C@H](O)[C@H]2OC(C)=O)cc1 | -17.4 | -22.1 | 10.3*
CC(CNc1ccccc1)C(=Nc1ccccc1)Nc1ccccc1 (stereo not given) | -7.5 | -21.3 | -0.0513
SMILES | MITF inh | Hedgehog inh | YB-1 expression
COc1c(O)cc2oc3cc(O)c(CC=C(C)C)c(O)c3c(=O)c2c1CC=C(C)C | 49.9 | 10.6 | 0.861
O=C(C(C(=O)N1CCCCC1)C12CC3CC(CC(C3)C1)C2)N1CCCCC1 | 3.0 | nt | -0.768
Cc1ccc(S(=O)(=O)Nc2cccc3c2O[C@@H](CN(C)CC2CCCCC2)[C@@H](C)CN([C@H](C)CO)C3=O)cc1 | 0.4 | 87.7* | 0.895
C=C(C)Cc1c(C)nc(-c2ccc(Cl)cc2)nc1OC(=S)N(CC)CC | -1.0 | nt | 0.21
CCOC(=O)c1cc(C)nc(Sc2ccccc2NC(=O)c2cccc(C(F)(F)F)c2)c1C#N | -0.9 | 1.0 | 0.114
CC1CCC2(NC1)OC1CC3C4CC=C5CC(O[C@@H]6O[C@H](CO)[C@@H](O[C@@H]7O[C@@H](C)[C@H](O)[C@@H](O)[C@H]7O)[C@H](O)[C@H]6O)CCC5(C)C4CCC3(C)C1C2C (stereo not given in full) | 2.7 | 6.0 | 0.0138
CCOC(=O)c1oc2nc(-c3ccco3)cc(-c3ccco3)c2c1N | -18.5 | nt | 0.18
CC(C)=CCc1c(O)cc2oc3c(CC=C(C)C)c(O)c(O)c(CC=C(C)C)c3c(=O)c2c1O | nt | 102.5* | -0.791
N#CCCN(CCC#N)C(=O)c1cc(-c2ccccc2)nc2ccccc12 | -6.0 | nt | nt
c1csc(-c2nnc(CSc3cccc4cccnc34)o2)c1 | -29.8 | nt | 0.0247
Cc1ccc(-c2ccc(OC(=O)c3ccccc3F)cc2)cc1 | -49.6 | -18.8 | -0.0972
O=C1CCCC2=C1C(c1ccccc1Cl)N=C(Nc1nc3ccccc3s1)N2 (stereo not given) | 22.7 | 27.7 | -0.0709
CNC(=O)NC(=O)CSc1nnc(-c2ccco2)o1 | 5.1 | -14.7 | -0.457
COc1ccc(NC(=O)Nc2ccc3c(c2)C(=O)N([C@H](C)CO)C[C@@H](C)[C@@H](CN(C)Cc2ccc(Oc4ccccc4)cc2)O3)cc1 | -6.9 | 95.6* | 0.115
CC1=CC(C)C2(COC(=O)NC3CCCCC3)COC3(CCCC3)C1C2C (stereo not given) | 20.0 | nt | -0.683
Cc1ccc(S(=O)(=O)CCSc2sc(C#N)c3c2C(=O)CC(C)(C)C3)cc1 | -17.0 | 66.5* | 0.079
COc1ccc(CCC(=O)c2ccc(OC)cc2O)cc1 | -49.4 | 25.2 | -0.281
CSC1=N/C(=C\c2ccc(Br)cc2)C(=O)S1 | 2.7 | 4.7 | -0.0818
COC(=O)c1ccc(NC(=O)CSC(=S)N2CCOCC2)cc1 | 6.5 | 67.9* | -0.0946
O=C(CN1CCCc2ccccc21)Nc1ccc(Cl)c(Cl)c1 | 45.5 | 37.2 | 0.276
COC(=O)[C@@]1(Cc2ccccc2N=[N+]=[N-])N=C(c2ccc(OCCCO)cc2)O[C@H]1c1ccccc1N=[N+]=[N-] | nt | nt | -0.115
CCN(CC)CCCn1c(-c2ccc(C)cc2)cn2c3ccccc3nc12 | 5.2 | nt | nt

Screens (PubChem)
